Data on 26 compounds can be found in PubChem BioAssay (NCATS).

Experiment [1] in a line: Viability qHTS for spleen associated tyrosine kinase inhibitor (SYKi) naive MV4-11 cells (AID 1963823). Note: nearly all actives have a fitted effect of over 40% in size. Note: potency is the fitted concentration of half-maximal effect. In a few lines: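 SYK inhibitor-naive MV4-11 cells, 500 per well, exposed to compounds for 72 hr at 37 C, 5% CO2. Viability read as CellTiter-Glo luminescence after 10 min at room temperature.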
(qHTS replaces the single test concentration by a dilution series.)

Experiment [2] can be described thus: Viability qHTS for spleen associated tyrosine kinase inhibitor (SYKi) drug resistant MV4-11 cells (AID 1963824). Note: nearly all actives have a fitted effect of over 35% in size. Note: potency is the fitted concentration of half-maximal effect. An outline of the steps: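 CellTiter-Glo luminescence, read 10 min after reagent addition, reports viability after a 72 hr compound exposure. Cells are an MV4-11 line made resistant to SYK inhibition, seeded at 500 per well onto compound-containing plates.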

Experiment [3] can be described thus: Quantitative highthroughput screen to assess conditional lethalithy of P12 Ichikawa cells grown in Human Plasma-Like Medium with dialyzed fetal bovine serum (HPLM+ds) (AID 1963879). Note: series mostly up to about 46 µM; nearly all actives have a fitted effect of over 35% in size. The note with it: Potency: viability. In a few lines:
(§1)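 Each medium arm—HPLM with 10% dialyzed FBS, or RPMI1640 with 5 mM glucose and 10% untreated or dialyzed FBS—was screened against an 11-point, 3-fold compound titration for 48 h at 37 °C, with CellTiter-Glo luminescence as endpoint.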

A short description of experiment [4]: Quantitative highthroughput screen to assess conditional lethalithy of SEM cells grown in Human Plasma-Like Medium with dialyzed fetal bovine serum (HPLM+ds) (AID 1963882). Note: series mostly up to about 46 µM; nearly all actives have a fitted effect of over 35% in size. In a few lines:
as §1

Experiment [5] can be described thus: Cellular viability qHTS for adrenocortical cancer (ACC) cell line SW-13 (AID 1963989).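 For activity (max response): cells grown in serum-free medium with ITS supplement; % is set by controls: 0 for no effect and ±100 for the full control effect.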 Note: nearly all actives have a fitted effect of over 65% in size. Note: potency is the fitted concentration of half-maximal effect. The note with it: SW-13 ACC cells viability, CellTiter-Glo, 48 h; activity (max response): stronger effect = lower value. In a few lines: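 SW-13 cells in ITS-supplemented serum-free DMEM were plated overnight, then exposed for 48 h at 37C to compound titrations (up to 46 uM final). Viability was read by CellTiter-Glo luminescence; four-parameter logistic fits gave IC50 and efficacy.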

Experiment [6] in a line: Cellular viability qHTS for adrenocortical cancer (ACC) cell line NCI-H295R (AID 1963990). Note: nearly all actives have a fitted effect of over 60% in size. Note: potency is the fitted concentration of half-maximal effect. In a few lines:
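Luminescent ATP read-out (CellTiter-Glo, 20 min RT) after 48 h drug exposure of NCI-H295R cells; a titration up to 46 uM final. Data normalized to doxorubicin (100% inhibition) and DMSO (0%); 4-parameter fit gives IC50, max response.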

The nature of experiment [7]: Quantitative highthroughput screen to assess conditional lethalithy of SEM cells grown in RPMI1640 with unreated serum (RPMI+s) (AID 1963883).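 For Viability: 100% = DMSO wells and 0% = empty wells without cells.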 Note: nearly all actives have a fitted effect of over 35% in size. Note: potency is the fitted concentration of half-maximal effect. In a few lines: as §1
Experiment [8] is described as follows: Quantitative highthroughput screen to assess conditional lethalithy of SEM cells grown in RPMI1640 with dialyzed fetal bovine serum (RPMI+ds) (AID 1963884). In a few lines: as §1
Experiment [9] in a line: Quantitative highthroughput screen to assess conditional lethalithy of P12 Ichikawa cells grown in RPMI1640 with dialyzed fetal bovine serum (RPMI+ds) (AID 1963880). The note with it: Potency: P12-Ichikawa viability. In a few lines: as §1
Experiment [10] in a line: Quantitative highthroughput screen to assess conditional lethalithy of P12 Ichikawa cells grown in RPMI1640 with untreated serum (RPMI+s) (AID 1963881). The note with it: Potency: viability. An outline of the steps: as §1

Molecules are shown by their SMILES. “And” between values parts separate entries of the source, which are not always exact repeats. Equal values may be shown once. Inconclusive results are not listed. The source holds several records for some structures; these can differ, active in one and inactive in another. The source made the active and inactive calls. Calls come from the whole dose curve; as a rule, active = well fitted curve in the direction sought with a large enough effect; inconclusive = small, poorly fitted or top-dose-only effect, or another doubt; inactive = no such curve, though single readings can be large; an effect the other way counts as inactive or inconclusive.

As for `COC1=C(OC)C(=O)C(CCCCCCCCCCO)=C(C)C1=O`, the Potency is 10.6 µM (active) in [1]; 10.6 µM (active) and 13.2 µM (active) in experiment [2]; 4.11 µM (active) and 25.1 µM (active) in experiment [5]; 2.91 µM (active) and 5.01 µM (active) in experiment [6]. Also, the Potency entry in [3] and in experiment [4] was “inactive” in each case.

`CN1CCCC(n2nc(Cc3ccc(Cl)cc3)c3ccccc3c2=O)CC1` (stereo not given): the Potency in experiment [1] is 10.6 µM (active); in [2], 26.6 µM (active); in experiment [6] it was 18.4 µM (active). The Potency result in experiment [7] and in experiment [8] was “inactive” each time.

Take `CCn1cc(C(=O)O)c(=O)c2cc(F)c(N3CCN(C)CC3)cc21`: the Potency result in experiment [1], in [4], in [7], in experiment [8] and in experiment [6] was “inactive” each time. Besides, the Potency result in experiment [2] was “inactive and 16.6 µM (active)”; in experiment [9] it was 4.69 µM (active); in experiment [10], 4.18 µM (active). For the same compound, in experiment [5], the activity (max response) is 10.8% (inactive) and 4.42% (inactive).

Take `CCCCCCC[N+](CC)(CC)CCCCc1ccc(Cl)cc1`: the Potency in experiment [1] was 1.68 µM (active); in [2], 2.11 µM (active); in [5] it was 5.8 µM (active).

With `Cc1c[nH]c2ncnc(N3CCC(CN)(C(=O)Nc4cccc(OC(=O)N(C)C)c4)CC3)c12`, the Potency is 517 nM (active) and 662 nM (active) in [1]; 1.3 µM (active) and 1.66 µM (active) in experiment [2]. For the same compound, the activity (max response) in [5] is -9.88% (inactive).

`Nc1c2c(nc3c1CCC3)CCCC2`: the Potency result in [1] and in experiment [2] was “inactive” throughout. In [5], the activity (max response) is -9.88% (inactive).

In the case of `C[C@]12C=CC(=O)C=C1[C@@H](F)C[C@@H]1[C@@H]2[C@@H](O)C[C@@]2(C)[C@H]1CC[C@]2(O)C(=O)CO`, the Potency entry in experiment [1] and in experiment [2] was “inactive” throughout. Besides, the activity (max response) in experiment [5] is 7.4% (inactive).

Turning to `C[C@H]1C[C@H]2[C@@H]3CCC4=CC(=O)C=C[C@]4(C)[C@@]3(Cl)[C@@H](O)C[C@]2(C)[C@@]1(O)C(=O)CO`, the Potency is 21.1 µM (active) in experiment [1] and 13.3 µM (active) in [2]. In [5], the activity (max response) was -3.23% (inactive).

Turning to `[2H]C([2H])([2H])C(O)([C@@H](C)/C=C/[C@@H](C)[C@H]1CC[C@H]2/C(=C/C=C3C[C@@H](O)C[C@H](O)C3)CCC[C@]12C)C([2H])([2H])[2H]`, the values for the Potency in experiment [1] and in experiment [2] were 0.0105 µM (active) and 0.468 µM (active), respectively. The activity (max response) in experiment [5] was -26.6% (inactive).

As to `C#C[C@]1(O)CC[C@H]2[C@@H]3CCC4=Cc5oncc5C[C@]4(C)[C@H]3CC[C@@]21C`, the Potency was 15 µM (active) in experiment [1] and 8.41 µM (active) in experiment [2]. The activity (max response) in [5] is 0.351% (inactive).

Turning to `CCn1nc(C2CCN(C(=O)CCO)CC2)nc1-c1cnc(N)c(-c2nnc(C(C)(C)C)o2)n1`, the Potency in experiment [1] and in [2] was 5.25 µM (active) each time. Moreover, in [5], the activity (max response) is -18.1% (inactive).

In the case of `C[C@]1(Cn2ccnn2)[C@H](C(=O)O)N2C(=O)C[C@H]2S1(=O)=O`, the Potency result in experiment [1] and in [2] was “inactive” throughout. The activity (max response) in experiment [5] was 2.68% (inactive).

`CC(C)OC(=O)c1cc(C(=O)OC(C)C)cc([N+](=O)[O-])c1`: in [1], the Potency is 27.9 µM (active). Besides, the Potency entry in experiment [2] is “inactive”. Also, in experiment [5], the activity (max response) was 4.98% (inactive).

Regarding `CN(C)CCCOC1(Cc2ccccc2)CCCCCC1`, the Potency entry in experiment [1] and in [2] was “inactive” throughout. The activity (max response) in experiment [5] was 2.61% (inactive).

As to `Oc1ccc(C2CCN(c3ccnc4ccccc34)CC2)cc1O`, the Potency in [1] is 2.09 µM (active); in experiment [2], 1.86 µM (active); in [7] it was 11.8 µM (active). Further, the Potency entry in [6] is “inactive”.

In the case of `COc1cc(OC)c(/C=C/S(=O)(=O)Cc2ccc(OC)c(OP(=O)(O)O)c2)c(OC)c1`, the Potency in experiment [1] is 0.0118 µM (active); in [2], 0.0148 µM (active); in experiment [5] it was 0.0398 µM (active).

As to `CCCCOC(=O)c1ccc(O)cc1`, the Potency entry in experiment [1] and in experiment [2] was “inactive” throughout. The activity (max response) in experiment [5] was -18.3% (inactive).

For `CCn1c(N)c(C(=O)NC)c(=O)c2ccc(C#CC(C)(O)COC)nc21` (stereo not given), the Potency in experiment [1] was 4.17 µM (active); in [2], 4.11 µM (active). Also, the activity (max response) in [5] is 12.5% (inactive).

As for `N[C@@H](Cc1ccc(O)cc1)C(=O)O`, the viability (% of control) in experiment [1] is 88.5% [at 9.25 µM] (inactive). The viability, % of control in experiment [2] is 81.6% [at 9.25 µM] (inactive). In addition, in [5], the activity (max response) was 7.19% (inactive).

Regarding `COc1cc2ncnc(Nc3ccc(O)c(Br)c3)c2cc1OC`, the Potency was 1.16 µM (active) and 662 nM (active) in [1]; 1.64 µM (active) and 1.66 µM (active) in experiment [2]; 3.55 µM (active) in [5].

In the case of `CCCCC(CC)COC(=O)/C=C/c1ccc(OC)cc1` (stereo not given), the Potency result in experiment [1] and in experiment [2] was “inactive” each time. For the same compound, the activity (max response) in experiment [5] is 1.77% (inactive).

Take `CCNC1(C(N)=O)CCN(c2ncnc3c2nc(-c2ccccc2Cl)n3-c2ccc(Cl)cc2)CC1`: the Potency is 7.42 µM (active) in experiment [1] and 16.6 µM (active) in experiment [2]. In addition, the activity (max response) in experiment [5] is -4.01% (inactive).

Turning to `COc1ccc(CNC(=O)Nc2ncc([N+](=O)[O-])s2)cc1`, the Potency in experiment [1] was 9.34 µM (active); in experiment [2] it was 13 µM (active); in experiment [5] it was 25.1 µM (active).

In the case of `CCCNC(=O)[C@H]1O[C@@H]1C(=O)N[C@H](C(=O)N1CCC[C@H]1C(=O)OC)C(C)CC` (stereo not given in full), the results for the Potency in experiment [1], in experiment [2] and in [5] were 1.66 µM (active), 0.934 µM (active) and 10 µM (active), respectively.

Turning to `O=c1sn(-c2cccc3ccccc23)c(=O)n1Cc1ccccc1`, the Potency in experiment [1] was 14.6 µM (active); in experiment [2], 11.6 µM (active) and 8.33 µM (active). Moreover, the activity (max response) in experiment [5] is -18.3% (inactive).

Turning to `c1ccc(CC2=NCCN2)cc1`, the Potency result in experiment [1] and in experiment [2] was “inactive” each time. Also, the activity (max response) in [5] was -11.9% (inactive).
